Data: PubChem BioAssay AID2315 (National Center for Advancing Translational Sciences (NCATS), 2010)
Among all 290,000 compounds or so, about 27,000 (9.3%) were called active. Shown is part of a subset that was picked to be rich in actives. Values without a mark were called inactive. No stated cut-off is given here; in the data, active means inhibition mostly above about 28% (no sharp cut-off); inactive means mostly below about 43%.

Assay: A qHTS for Small Molecule Inhibitors of Shiga Toxin; further: 0% is about no effect
Conditions: Vero cells, Shiga toxin protein synthesis inhibition reporter; at 38.7 µM, hits give high values

Row | SMILES | inhibition
1 | CC(C)Oc1ccc(Oc2ccc(C(F)(F)F)cn2)cc1 | 1.31%
2 | CC(OC(=O)c1ccccc1OCc1ccc(Cl)cc1)C(N)=O (stereo not given) | -20.8%
3 | Cc1nnc(SCc2cccc(Cl)c2)n(N)c1=O | -4.93%
4 | COc1ccccc1CSc1nc2ccccc2[nH]1 | 71.9% (active)
5 | Cc1c(N=Nc2ccc(N(C)C)cc2)c(=O)n(-c2ccccc2)n1C | 55.4% (active)
6 | Cc1nn(CC(=O)NCCc2ccccc2)c(=O)c2cc3occc3n12 | -3%
7 | COc1ccc(OCC(=O)N2CCOCC2)cc1 | 51.9%
8 | CC(C)(C)c1ccc(OC(=O)N2CCCCC2)cc1 | 104% (active)
9 | O=C(Nc1ccc(S(=O)(=O)NCC2CCCO2)cc1)c1ccc(F)cc1 (stereo not given) | -1.55%
10 | Cc1cc(-c2n[nH]c(=S)n2/N=C/c2ccco2)n[nH]1 | -9.01%
11 | S=C(Nc1ccc2c(c1)OCO2)N1CCCC1 | 87.4% (active)
12 | Cc1ccc2cccc(OCCCOc3ccccc3CO)c2n1 | 25.2%
13 | Oc1c(Br)cccc1/C=N/Nc1c(F)c(F)c(F)c(F)c1F | 16%
14 | Cc1nonc1NC(=O)c1ccccc1Br | 30.3%
15 | O=C(COC(=O)c1ccc(Oc2ccccc2)cc1)Nc1nnc(-c2ccccc2)o1 | 6.93%
16 | O=C1Nc2cc(C(=O)N3CCC(N4CCCCC4)CC3)ccc2S/C1=C\c1ccccc1 | -12.8%
17 | CC(C)(C)OC(=O)N/N=C/c1ccc(C(=O)O)cc1 | 51.6% (active)
18 | Cc1ccc(NC(=O)Nc2ccc3oc(C)nc3c2)cc1 | 144% (active)
19 | CCn1nc(C(=O)OCC(=O)N2c3ccccc3CC2C)c2ccccc2c1=O (stereo not given) | -10.9%
20 | FC(F)(F)Oc1ccc(-c2cn3cccnc3n2)cc1 | 54.1% (active)
21 | Cc1ccc(C(=O)NC(C)c2ccccc2)cc1Br (stereo not given) | 38.4%
22 | CCc1ccc(-c2cc(C)no2)cc1S(=O)(=O)NCCc1ccc(S(N)(=O)=O)cc1 | -11%
23 | COc1ccccc1NC(=O)CSc1nc2sc3c(c2c(=O)n1-c1ccccc1)CCN(C)C3 | 35.8% (active)
24 | O=S(=O)(NC1CCCCC1N1CCC(O)CC1)c1ccc(Cl)cc1 (stereo not given) | -13.2%

Row | SMILES | inhibition
25 | Cc1cc(NS(=O)(=O)c2ccc(NC(=O)C(C)Oc3cccc(C)c3C)cc2)nc(C)n1 (stereo not given) | 1.79%
26 | COc1cccc(/C=C/C(=O)Nc2ccc3c(c2)OCCO3)c1 | 70.9% (active)
27 | CCOc1ccc(-c2noc(CCC(=O)NC3CCCC3)n2)cc1OC | -7.65%
28 | CCOC(=O)C(=O)Nc1nc(-c2ccccc2)c(CC)s1 | -12%
29 | COc1cccc(NC(=O)C2CCCN(c3ncnc4c3nc3n4CCCCC3)C2)c1 (stereo not given) | -3.78%
30 | CC(C)c1ccc(NC(=O)C2CCCN(S(=O)(=O)c3cccnc3)C2)cc1 (stereo not given) | -4.38%
31 | O=C(NCCCNC(=O)c1ccccc1Cl)c1cnccn1 | -8.38%
32 | O=C(NCC1CCCO1)c1ccccc1-c1nc(-c2ccccc2Cl)no1 (stereo not given) | 43.2% (active)
33 | CC1CC(C)CN(C(=O)C2CC(=O)N(c3ccc(F)cc3)C2)C1 (stereo not given) | -7.56%
34 | CSc1ncccc1C(=O)OCc1ccc(Br)cc1 | 42% (active)
35 | COc1ccc(N(CC(=O)N2CCCCCC2)S(=O)(=O)c2ccccc2)cc1 | 32.1%
36 | CCCCc1nc2cc(C(=O)N3CCCCC3CCO)ccc2o1 (stereo not given) | 105% (active)
37 | COC(=O)Cc1ccc(NC(=S)NCc2ccccc2)cc1 | -2.18%
38 | COc1ccccc1Nc1cc(C(=O)NCCCN(C)C2CCCCC2)c2ccccc2n1 | -10.8%
39 | Cc1ccc(N(C(=O)CNC(=O)c2ccco2)C(C(=O)NC2CCCC2)c2ccncc2)cc1 (stereo not given) | -7.6%
40 | Cc1ccnc(NC(=O)c2ccco2)n1 | 24.9%
41 | CC(CC(=O)N1CCN(S(=O)(=O)c2ccccc2)CC1)n1cncn1 (stereo not given) | -9.3%
42 | COC(=O)Nc1nc2ccc(Sc3ccccc3)cc2[nH]1 | 76.6% (active)
43 | CC(C)OCCCNC(=O)CNC(=O)c1cccs1 | -2.7%
44 | Brc1ccc(C2CC(c3ccccc3)=Nc3ccccc3N2)cc1 (stereo not given) | 105% (active)
45 | COc1ccc(-c2nc3ccccc3n2CCC(C)C)cc1OC | -2.89%
46 | COc1ccc(N2CCN(C(=O)CN3C(=O)COc4ccccc43)CC2)cc1 | 23.1%
47 | Cc1cc(NC(=O)CSc2nc(C(C)C)nc3sc4c(c23)CCC(C)C4)no1 (stereo not given) | 22.7%
48 | O=c1c(Cl)c(NC2CC2)cnn1-c1ccccc1 | 107%

Row | SMILES | inhibition
49 | CC1CCN(c2oc(-c3ccccc3F)nc2C#N)CC1 | 69.1% (active)
50 | COc1ccc2c(C)cc3nnnn3c2c1 | -4.48%
51 | COc1cccc(NC(=O)COC(=O)CCOc2ccccc2OC)c1 | -8.03%
52 | COC(=O)[C@@H](NC(=O)Nc1cc(Cl)ccc1C)C(C)C | 8.66%
53 | CCOc1ccccc1-c1cc(C(=O)N/N=C(\C)c2cccnc2)c2ccccc2n1 | -30.4%
54 | Cc1ccc(C(=O)Cn2cc([N+](=O)[O-])nc2C)cc1 | -7.99%
55 | COc1ccc(CN2CCc3nc(Nc4ccccc4)ncc3C2)c(OC)c1OC | 3.91%
56 | O=C(Nc1cccc([N+](=O)[O-])c1)Nn1cnnc1 | -6.68%
57 | CC(C)CC(=O)NC(=S)Nc1cc(C(=O)O)ccc1Cl | 30.7%
58 | CCCNC(=O)CCc1c(C)nc2c(c(C)nn2-c2ccc(C)cc2)c1C | -2.23%
59 | COc1ccc(C)cc1S(=O)(=O)N1CCN(S(=O)(=O)c2cc(C(=O)O)ccc2C)CC1 | -1.74%
60 | Cc1ccc(C(=O)Nc2nnc(C3=COCCO3)o2)cc1C | 12.4%
61 | Cc1c(C(=O)NC(C)C2CC3CCC2C3)cccc1[N+](=O)[O-] (stereo not given) | -7.71%
62 | CCCc1cc(=O)[nH]c(SCC(=O)c2cc(C)n(CCC)c2C)n1 | -17.8%
63 | COc1ccc(OC)c(CCNC(=O)c2nn(C)c3c2CS(=O)(=O)c2ccccc2-3)c1 | -4.81%
64 | Cc1cc(Cl)ccc1C(=O)C1CCCN(C(=O)c2nonc2C)C1 (stereo not given) | -11%
65 | COc1ccc2nc(NC(=O)NC3CCCCC3)sc2c1 | 96.4% (active)
66 | CC(OC(=O)c1ccccc1N1C(=O)C2C3CCC(C3)C2C1=O)C(=O)c1ccccc1 (stereo not given) | 5.16%
67 | O=C(NCCCn1ccnc1)c1cc(Br)c(Br)s1 | -8.29%
68 | Cc1ccc(-c2csc(NC(=O)Cc3cccs3)n2)cc1C | 37.6%
69 | O=C(CC(NC(=O)c1ccccc1)c1ccccc1)Nc1ccc(F)c(F)c1 (stereo not given) | 12.4%
70 | N#C/C=C1\Sc2ccccc2C(=O)N1CC(=O)N1CCN(S(=O)(=O)c2ccccc2)CC1 | 122% (active)
71 | O=C(CSc1nnc(-c2ccco2)n1Cc1ccccc1)NC(=O)NCc1ccco1 | 10.4%
72 | CSc1ncc(Cl)c(C(=O)Nc2cc(C)ccc2C)n1 | -0.876%

Row | SMILES | inhibition
73 | COc1ccc(C(=O)C2CCCN(C(=O)c3cc(C)on3)C2)cc1F (stereo not given) | -1.62%
74 | CN(C(=O)c1cccc(OC2CCN(S(=O)(=O)N(C)C)CC2)c1)C1CCOC1 (stereo not given) | 21.6%
75 | CCN(CC)S(=O)(=O)c1ccc(NC(=O)c2cccnc2Cl)c(NC(=O)c2cccnc2Cl)c1 | -4.86%
76 | COc1cc(NC(=O)NCC2CCN(Cc3ccc(C)cc3)CC2)cc(OC)c1OC | 19.7%
77 | CCCSc1nc2[nH]ncc2c(=O)[nH]1 | -9.31%
78 | Cc1sc2ncn(CC(=O)NCCCC(=O)N(C)Cc3ccccc3)c(=O)c2c1C | -9.55%
79 | COc1ccccc1CC(=O)Nc1ccc(F)cc1F | 1.11%
80 | COc1ccc(S(=O)(=O)N(C)CC(=O)NCCCN2CCOCC2)cc1Cl | -12.5%
81 | CCCN1CCC(=O)N(C(CSc2ccc(OC)cc2)Cc2ccccc2)CC1 (stereo not given) | -5.53%
82 | CC(Sc1nnc(-c2ccccc2F)n1C1CC1)C(N)=O (stereo not given) | -9.07%
83 | O=C(Nn1cnc2ccccc2c1=O)c1ccc(F)cc1Cl | 71.8% (active)
84 | NC(=O)C1CCCN(CC(=O)N2CCN(c3ccccc3)CC2)C1 (stereo not given) | -5.2%
85 | O=C(COCc1cc(-c2ccc3c(c2)OCO3)on1)N1CCN(c2cccc(Cl)c2)CC1 | 4.57%
86 | CCOc1ccccc1/C=N/Nc1nc2ccccc2o1 | 49% (active)
87 | Cn1c2ccc(F)cc2c2nnc(NN)nc21 | -15%
88 | CCOC(=O)C1(CCOc2ccccc2)CCN(C(=O)c2cncs2)CC1 | -4.69%
89 | COC(=O)c1cc(C(=O)NC(C)C2CC3CCC2C3)cc([N+](=O)[O-])c1 (stereo not given) | -13%
90 | Clc1ccccc1CSc1nnc(-c2ccco2)c(-c2ccco2)n1 | -3.95%
91 | Cc1ccc(NC(=O)CC(=O)Nc2ccc(C)cc2)cc1 | -2.71%
92 | COCCNC(=O)c1ccccc1NS(=O)(=O)c1ccc(C)c([N+](=O)[O-])c1 | -5.37%
93 | O=C(COC(=O)/C=C/c1cccs1)NC1CCCCC1 | 10.6%
94 | CC(=O)c1c(C)n(-c2ccc(C)cc2)c2ccc(O)cc12 | -16.2%
95 | COc1ccc(CNC(=O)c2ccc3oc(C(C)C)nc3c2)cc1 | 51.4% (active)
